High-throughput results as filed in PubChem.
Shown are actives, neighbours in structure and some others; about 2.4% of the full set was active somewhere.
PABP polyA inh: PABP-poly(A) binding inhibition. P11940. PABP-poly(A) RNA binding, fluorescence polarization. calls only at 35 µM. 1% of 290,000 active;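 further: calls also rest on retests at 20 µM and on dose response follow-up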
PABP1 MLLE inh: inhibitors of microRNA-mediated deadenylation, human PABP1 MLLE binding; AID 588489; P11940; GST-MLLE / FITC-PAM2 fluorescence polarization; inhibition, % at 20 µM; 0.36% of 360,000 active; in the data active means inhibition above about 35%, passing the limit was not always enough
eIF4H inh: inhibitors of RNA binding by human eIF4H. Q15056. eIF4H fluorescence polarization binding assay. inhibition, % at 35 µM. 0.94% of 290,000 active;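 further: calls also rest on retests at 20 µM and on dose response follow-up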
PHOSPHO1 inh: blocks human PHOSPHO1 phosphatase activity; Q8TCT1; recombinant PHOSPHO1, absorbance phosphatase assay; inhibition, % at 13.3 µM; 1.1% of 290,000 active; AID 1565; in the data active means inhibition above about 60%
HMGR II inh: E. faecalis class II HMG-CoA reductase inhibition | purified E. faecalis HMGR, NADPH absorbance 340 nm kinetic | 0.41% of 190,000 active | AID 1066 | inhibition, % at 10 µM;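 active means inhibition above a set limit, the median over all tested compounds plus 3 SD, cut at about 9.5% in these data; inconclusive means no clear call, values can overlap the other calls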;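 further: enzyme runs in reverse so mevalonate oxidation gives rising NADPH absorbance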
Numbers stand for hits; i = inactive; ? = inconclusive; nt = no result shown; + = active, no number. Unless noted, how the calls were made is not given here.

SMILES	PABP polyA inh	PABP1 MLLE inh	eIF4H inh	PHOSPHO1 inh	HMGR II inh
CCOC(=O)c1ccc(N2C(=O)CC(Sc3ncccn3)C2=O)cc1 (configuration not stated)	i	41	i	i	nt
c1ccc(CSc2nc3ccccc3[nH]2)cc1	i	i	i	i	nt
Cc1occc1-c1nnc(SCC(=O)c2cc3ccccc3oc2=O)o1	i	i	60	i	i
COc1ccc(N=C2S/C(=C\c3ccc(OC(C)C(=O)O)c(OC)c3)C(=O)N2CCc2c[nH]c3ccccc23)cc1 (configuration not stated)	+	i	?	i	i
COc1ccc(-c2csc(NC(=O)C3CC(=O)N(c4ccc5c(c4)OCCO5)C3)n2)cc1 (configuration not stated)	i	i	i	i	i
COC(=O)c1ccccc1NC(=O)CSc1ncccn1	i	i	i	i	nt
Cc1nnc(SCc2ccccc2Cl)n1CC1CCCO1 (configuration not stated)	i	i	i	i	16
CN1C(=O)/C(=C/c2ccccc2OCc2ccc(C(=O)O)cc2)NC1=S	i	i	i	i	i
Cc1ccc(OCC(=O)NC2=NCCS2)cc1	i	i	i	i	i
COc1ccccc1C(=O)NC(=S)N1CCCc2ccccc21	+	i	i	i	i
CCC(CC)C(=O)c1c[nH]c(C(=O)NCc2cccs2)c1	i	i	i	i	11
Cc1ccc(C2CC(c3ccccc3)=NN2C(=S)Nc2ccccc2)o1 (configuration not stated)	i	i	i	88	i
N#CCCN(Cc1ccccc1)C(=O)c1nccnc1C(=O)O	i	i	i	i	nt
COC(=O)c1ccc(C(=O)O)nc1	i	i	i	i	nt
CC(C)[C@H](NC(=O)c1ccccc1F)C(=O)OCCN1C(=O)c2ccccc2C1=O	nt	i	nt	nt	nt
O=c1c2ccccc2sn1-c1ccc(F)cc1	nt	37	nt	nt	nt
CN(C)CCNCCCNc1c2ccccc2nc2cccc([N+](=O)[O-])c12	nt	52	nt	nt	nt
CC(C)COC(=O)Nc1nnc(SCc2ccccc2F)s1	i	i	i	i	i
CN(C(=O)c1cccc(COc2ccc(Cl)cc2Cl)c1)c1ccccc1	+	i	i	i	i
Cc1cccnc1NC(=S)NC(=O)c1cccs1	i	39	i	i	i
O=C(CN1C(=O)NC2(CCCCCC2)C1=O)c1ccc(OC(F)F)cc1OC(F)F	nt	i	nt	nt	nt
CCOc1ccc(N2C(=O)CC(Sc3ccccc3C(=O)O)C2=O)c([N+](=O)[O-])c1 (configuration not stated)	i	40	i	i	i
CC1CCN(c2ccccc2NC(=O)c2ccc(F)cc2)CC1	i	i	i	i	i
CC(=O)C(=Cc1cc(C)n(-c2ccccc2)c1C)C(C)=O	+	i	54	i	i
O=c1cc(-c2ccccc2)nc2cc(-c3ccco3)[nH]n12	i	i	i	i	nt
SMILES	PABP polyA inh	PABP1 MLLE inh	eIF4H inh	PHOSPHO1 inh	HMGR II inh
O=C1CN(C(=O)CSc2nnc(-c3ccccc3)n2Cc2ccc3c(c2)OCO3)c2ccccc2N1	i	i	i	69	i
CC1CCCC(NC(=O)COC(=O)COc2ccccc2Cl)C1C (configuration not stated)	i	i	i	i	11
FC(F)(F)c1ccc(Cl)c(-n2c(-c3ccco3)n[nH]c2=S)c1	i	i	i	i	nt
CCOC(=O)c1c(C)oc2c1c(C=NCc1ccccn1)c(O)c1ccccc12	+	i	120.6	i	i
CC1(C)Cc2c(c(N3CCOCC3)nc3sc4c(N5CCOCC5)nnnc4c23)CS1	i	nt	i	i	i
O=C(O)CNc1ccccc1C(=O)O	i	i	74	i	nt
COc1ccccc1CNC(=O)c1cc(-c2ccccc2)n(Cc2cc(C)no2)n1	nt	i	nt	nt	nt
O=C1c2nc3cc(-c4ccco4)[nH]n3c(=O)c2CN1C1CCCCC1	+	i	50	i	nt
COc1ccc(C(=O)NNC(=O)Cc2ccc(-c3ccccc3)cc2)cc1OC	i	i	i	i	i
CN(Cc1ccccn1)C(=O)c1cc(COc2ccc(F)cc2Cl)on1	nt	i	nt	nt	nt
CC1=NN(c2ccccc2)C(=O)C1C(=S)SC1CC(=O)NC1=O (configuration not stated)	nt	49	nt	nt	nt
Cc1[nH]n(C(C)(C)C)c(=O)c1Sc1ccccc1	i	i	i	94	i
